Measurements from PubChem BioAssay AID1347417 (National Center for Advancing Translational Sciences (NCATS), 2020).
The campaign covered roughly 120,000 compounds. About 5,300 (4.4%) were called active. About 22% were inconclusive and are not listed. Calls follow the shape of the dose curve; as a rule, active = well fitted inhibition curve with a large enough effect; inconclusive = small, poorly fitted or top-dose-only effect; inactive = no such curve, though single readings can be large or run the other way. What follows is part of a selection rich in actives, with near analogues and random picks from the rest.

Assay: qHTS Primary assay for Inhibitors of Plasmodium falciparum Dd2 growth in vitro; also: nearly all actives have a fitted effect of over 65% in size;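 as to activity, negative = inhibition: plate controls were DMSO vehicle for no effect and reference drug for full effect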
Conditions: P. falciparum Dd2 growth, SYBR Green, 72 h; series mostly up to 28.9 µM; activity, negative = inhibition: at the top concentration
Procedure, shortened: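 Infected erythrocytes (Dd2, 0.3% parasitemia, 2.5% hematocrit final) are added to compound in RPMI-1640/Albumax II medium, grown 72 h at 37C in low oxygen, then lysed with saponin/Triton-X containing SYBR Green and read by fluorescence.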
Potency is read from the fitted curve at half-maximal effect.

| Structure (SMILES) | activity, negative = inhibition | Potency | outcome |
| --- | --- | --- | --- |
| CC1CCN(C(=O)C[C@@H]2c3nc(NC(=O)c4ccnc(Cl)c4)sc3C[C@@H]3[C@](C)(CO)[C@H](O)CC[C@]32C)CC1 |  | 6.31 µM (active) |  |
| N[C@H]1CCN2C(=O)c3cc(-c4ccc(F)cc4F)ccc3NC(=O)[C@H]12 |  |  | inactive [at 44.1 µM] |
| Cc1c(C(=O)N(C)C)sc2c1c(=O)n(-c1ccc(F)cc1)c(=O)n2CC(=O)N(C)c1ccccc1 | 62.2% (inactive) |  |  |
| CC1=C[C@@H](CNC(C)C)[C@H](C(C)C)C[C@H]1Cc1nnc(-c2ccc(N(C)C)cc2)o1 |  | 3.55 µM (active) |  |
| Cc1ccc(OCCSc2nc3ccc(NC(=O)COc4ccc(C)cc4)cc3s2)cc1 | 5.02% (inactive) |  |  |
| Cc1ccc(-c2nc(S(=O)(=O)c3ccc(C)cc3)c(N3CCCCCC3)o2)cc1 |  |  | inactive |
| O=C1OC[C@@H]2CCN(Cc3cnc4ccccc4c3)Cc3ccc(F)cc3N12 |  | 5.62 µM (active) |  |
| Cc1ccc(CN2CCC3OCCN(Cc4ccccc4)C(=O)C3C2)o1 (stereo not given) |  |  | inactive [at 44.1 µM] |
| COCC(=O)Nc1nc2c(s1)C[C@@H]1[C@](C)(CO)[C@H](O)CC[C@@]1(C)[C@@H]2CC(=O)NCCN1CCOCC1 | -13.9% (inactive) |  |  |
| Cc1ccc(-n2c(C3CCN(C(=O)c4ccccc4C(F)(F)F)CC3)n[nH]c2=O)cc1 |  |  | inactive |
| Oc1ccccc1CN1CCC(O)(c2csc(CN3CCN(c4ccccn4)CC3)n2)CC1 |  | 7.94 µM (active) |  |
| N#Cc1ccc(S(=O)(=O)N2CC(n3cc(C(=O)NCc4ccccc4)nn3)C2)cc1 | -2.08% (inactive) |  |  |
| COc1ccc(OC)c(S(=O)(=O)N2CCCCCCNC(=O)CC2c2ccccc2)c1 (stereo not given) |  | inactive |  |
| COc1ccccc1Nc1cnc2ccc(-c3ccc(OC)c(OC)c3)nn12 |  | 1.12 µM (active) |  |
| O=C(c1ccccn1)N1CCC2(CC1)C(=O)Nc1ccccc12 | 90.5% (inactive) |  |  |
| COc1ccccc1-c1ccc(C(=O)O)cc1 |  |  | inactive [at 44.1 µM] |
| CS(=O)(=O)N(C1CCOCC1)C1CCN(C(=O)CC2CCCC2)CC1 | 36.5% (inactive) |  |  |
| COc1ccc(CCNC(=O)c2nn(C)c3c2CSc2ccccc2-3)cc1OC |  |  | inactive |
| CC(C)NC(=O)Cc1ccc(N(Cc2cccc(F)c2)C(=O)c2ccco2)cc1 |  |  | inactive |
| COc1cccc(S(=O)(=O)N2CCCN(C(=O)C3CC3)c3ccccc32)c1 | -17.6% (inactive) |  |  |
| Cc1noc2c(N3CC[S+](=O)([O-])CC3)cc(-c3ccc(Cl)cc3)nc12 |  |  | inactive |
| O=C(C[C@@H]1CCNC[C@@H]1Cc1cc(COc2ccccc2)on1)NCc1ccco1 |  |  | inactive [at 44.1 µM] |
| CCCCN1C(=O)c2[nH]nc(-c3ccccc3O)c2C1c1cccc(OCc2ccccc2)c1 (stereo not given) |  | 3.16 µM (active) |  |
| Cc1cnn(CCC(=O)N2CC(F)(F)C[C@H]2c2nnc(C)o2)c1 | 32.9% (inactive) |  |  |

| Structure (SMILES) | activity, negative = inhibition | Potency | outcome |
| --- | --- | --- | --- |
| Cc1ccccc1C(=O)NCc1nnc2ccc(-c3ccccc3)nn12 | -7.27% (inactive) |  |  |
| Cc1cc(CN(C)C(=O)C2C3C(=O)N(Cc4ccc(C)c(C)c4)C[C@@]34C=C[C@@H]2O4)no1 (stereo not given in full) | -14.8% (inactive) |  |  |
| CC(C)c1ccc(N2C(=O)N[C@@H]3CCN(C(=O)c4ccc(C(C)(C)C)cc4)[C@@H]3C2=O)cc1 | -1.05% [at 44.1 µM] (inactive) |  |  |
| O=C(O)c1c(CNCc2cccc(F)c2)c2ccccc2n1Cc1ccccc1 | -17% (inactive) |  |  |
| N#Cc1ccc(C(=O)Nc2ccc3n(c2=O)C[C@H]2C[C@@H]3CN(C(=O)NC3CCCCC3)C2)cc1 | -19.6% (inactive) |  |  |
| CCc1nc(-c2ccc(OC3CCN(C(=O)Cc4c[nH]c5ccccc45)C3)cc2)no1 (stereo not given) | 2.05% [at 5.79 µM] (inactive) |  |  |
| COc1ccc(-c2cc3c(nc2-c2ccccc2)nc(C(=O)NCCN(C)C)n3C)cc1OC |  | 3.98 µM (active) |  |
| CN(C)c1ccc(NC(=O)CSc2nc(-c3ccco3)cc(C(F)(F)F)n2)cc1 | -7.33% (inactive) |  |  |
| COc1ccc(CN2C(=O)CO[C@H]3CN(C(=O)C4CC4)C[C@H]32)cc1 | 18.4% [at 44.1 µM] (inactive) |  |  |
| Cc1cc(C)n(-c2cccc(CN(C)Cc3nc(-c4ccccn4)no3)c2)n1 | -4.1% (inactive) |  |  |
| O=C(C1CCCO1)N1CCC2(CC1)NCCc1c2[nH]c2ccccc12 (stereo not given) | -8.14% (inactive) |  |  |
| O=C(Nc1ccc(OC(F)(F)F)cc1)c1cc2c(=O)n3ccccc3nc2s1 | -6.4% (inactive) |  |  |
| O=C(O)CCC(=O)N1Cc2[nH]cnc2C[C@H]1c1nc(-c2ccc3ccccc3c2)no1 | -13.2% [at 44.1 µM] (inactive) |  |  |
| CN(C)C(=O)c1cccnc1N1CC2CC(C1)[C@H]1CCCC(=O)N1C2 (stereo not given in full) | -8.74% (inactive) |  |  |
| CCn1cnnc1CC1CCN(C(=O)c2cc(-c3ccc(F)cc3)nc3ccccc23)CC1 |  |  | inactive |
| O=C1NCCCCCN(Cc2cccnc2)[C@@H]2CN(C(=O)C3CCCCC3)CC[C@@H]12 | 6.03% (inactive) |  |  |
| Cc1ccc(C(=O)Nc2ccc3[nH]c(=O)c(=O)[nH]c3c2)cc1 | -15.3% (inactive) |  |  |
| CCNC(=O)N1C[C@@H]2OCC(=O)N(CCOC)[C@@H]2C1 | 1.69% [at 44.1 µM] (inactive) |  |  |
| COc1ccc(-c2nc(CN3CCC(C(=O)NCc4ccccc4)CC3)c(C)o2)cc1OC | -4.44% (inactive) |  |  |
| COc1ccc(CN2CCC3(CC2)Cc2ccccc2CNC3=O)cn1 | 2.24% (inactive) |  |  |
| O=C(NCc1ccncc1)C1CN(S(=O)(=O)c2cccnc2)CC12CCOCC2 (stereo not given) | 16.7% (inactive) |  |  |
| COc1ccccc1-c1cnc(NC(=O)c2ccc(Cl)cc2)c2c1CCO2 | 6.83% [at 44.1 µM] (inactive) |  |  |
| Cc1cccc(C)c1CN1CCC2(CC1)Cc1ccccc1CNC2=O | -3.2% (inactive) |  |  |
| CC(=O)N1CCN(Cc2ccc(C(F)(F)F)c(F)c2)CC(O)C1 (stereo not given) | -0.88% (inactive) |  |  |

| Structure (SMILES) | activity, negative = inhibition | Potency | outcome |
| --- | --- | --- | --- |
| CCc1nc2c(c(-c3ccc(Cl)cc3)n1)CCN([S+](=O)([O-])c1cccs1)CC2 |  | 12.6 µM (active) |  |
| C#CCOc1ccc(C2CC(=O)Nc3c2c(C)nn3-c2nc(C)cc(C)n2)cc1 (stereo not given) | -28.9% (inactive) |  |  |
| FC(F)(F)CN1C2CCC1CN(c1cncc(Cl)n1)C2 | 4.15% (inactive) |  |  |
| COc1ccc2cc(C(=O)N3C[C@@H](Oc4ccccc4)C[C@H]3C(=O)N3CCOCC3)[nH]c2c1 | -1.38% (inactive) |  |  |
| COCCN1C(=O)c2cccn2CC1CNS(=O)(=O)c1c(C)noc1C (stereo not given) | -0.664% (inactive) |  |  |
| CCN(CCCNC(=O)c1cc2c(=O)n(CC)c3ccccc3c2s1)Cc1ccccc1 |  | 4.47 µM (active) |  |
| CN(C)C[C@@H]1CN(C)C[C@H]1NS(=O)(=O)c1cccc(C(F)(F)F)c1 |  | 3.55 µM (active) |  |
| Cc1ccc(CNC(=O)CCc2c(C)nc3c(c(C)nn3-c3ccccc3)c2C)cc1 | -16.4% (inactive) |  |  |
| O=C(CCc1ccccc1)N1CCCCCC1c1nc(-c2ccccc2)no1 (stereo not given) | -10.1% (inactive) |  |  |
| Cc1ccccc1Nc1nn2c(=O)c3ccc(C(=O)NCCc4ccc(Cl)cc4)cc3nc2s1 |  | 3.16 µM (active) |  |
| CCc1ccc(NC(=O)c2sc3nc4c(cc3c2N)CN(CC)CC4)cc1 |  | 11.2 µM (active) |  |
| CCn1cc(-c2ccc(OC)cc2)cc1C(=O)N1CCC(C)CC1 | -7.32% (inactive) |  |  |
| CN(C)C(=O)c1nc(-c2ccc(Cl)cc2Cl)c2cnccn12 |  | 10 µM (active) |  |
| Cc1ccc([C@@H]2CN(Cc3ncc[nH]3)[C@@H]3C4CCN(CC4)[C@@H]32)cc1 | -2.87% (inactive) |  |  |
| O=C(c1cnc2c(c1)N(Cc1ccccc1)CCC2)N1CC[S+](=O)([O-])CC1 |  |  | inactive |
| CC(C)(C)C(=O)N1CCC(c2nn(-c3ccc(F)cc3)c(=O)[nH]2)CC1 |  |  | inactive [at 44.1 µM] |
| COCC(=O)NC1CCN(c2ccc(C)cc2)C1=O (stereo not given) | -4.4% (inactive) |  |  |
| COc1cc(C)ccc1OCCSc1nc2ccc(NC(=O)c3ccc(C)cc3)cc2s1 | -22.7% (inactive) |  |  |
| COc1ccc(-c2nc(C3CC3)nc3c2CCN(C(=O)c2ccc(C(F)(F)F)cc2)CC3)cc1 |  | 5.01 µM (active) |  |
| COc1ccccc1OCCNC(=O)CCc1cc2cc(C)ccc2[nH]c1=O | -7.04% (inactive) |  |  |
| N#Cc1cccc(CN2C[C@H](O)C[C@H]2c2nc(-c3ccccn3)no2)c1 | 9.29% [at 44.1 µM] (inactive) |  |  |
| CCCN1CCc2nc(N3CCN(C)CC3)ncc2C1 | 36.4% [at 5.79 µM] (inactive) |  |  |
| COc1ccc2[nH]c(=O)c(CCC(=O)NCC(N)=O)cc2c1 | -22% (inactive) |  |  |
| CCOc1cccc(CN2CCC3(CC2)CN(C)CC3COC)c1 (stereo not given) |  | 4.47 µM (active) |  |

| Structure (SMILES) | activity, negative = inhibition | Potency | outcome |
| --- | --- | --- | --- |
| O=C(c1cccs1)N1CCCCCC1CN1CCCC1 (stereo not given) |  | 1.26 µM (active) |  |
| CS(=O)(=O)N1CCC(OC2CCN(C(=O)c3cccc(Cl)c3)CC2)CC1 |  |  | inactive |
| Cc1ccc2c(c1)N1C(=O)OC[C@@H]1CCN(C(=O)c1ccnc(Cl)c1)C2 | 14% [at 44.1 µM] (inactive) |  |  |
| Cc1ccc2nc3n(c2c1)[C@@H](CNC(=O)c1ccc(C#N)cc1)COC3 |  |  | inactive [at 44.1 µM] |
| CC(C)Cc1ccc(CN2CCC3(CC2)Cc2ccccc2CNC3=O)cc1 |  | 11.2 µM (active) |  |
| CC1=C[C@@H](CN2CCN(CCO)CC2)[C@H](C(C)C)C[C@H]1Cc1nnc(-c2ccc(C)cc2)o1 | -0.227% (inactive) |  |  |
| CCCS(=O)(=O)N1CC[C@H]2C(=O)NCCCCCCN(Cc3ccncc3)[C@@H]2C1 |  |  | inactive |
| Cc1cc2nc3n(c(=O)c2n1CC(=O)NCc1ccc(F)cc1)CCCCC3 |  |  | inactive; activator; fitted 0.5012 uM |
| O=C(Cn1ccn2nc(-c3ccccc3)c(CO)c2c1=O)Nc1ccc2c(c1)CCC2 | -5.37% (inactive) |  |  |
| COc1cccc(-n2c(=O)c3c(C)c(C(=O)N(C)C)sc3n(CC(=O)NCCc3ccc(OC)c(OC)c3)c2=O)c1 | -23.1% (inactive) |  |  |
| O=C(N1CCCC(Cc2nc(C3CCOCC3)no2)C1)C1(c2ccccc2)CC1 (stereo not given) | 9.71% (inactive) |  |  |
| O=C(c1cccc(Cl)c1)N1CCc2nc(C3CC3)nc(-c3ccc(Cl)cc3)c2C1 | -12.8% (inactive) |  |  |
| CN1C(=O)CS(=O)C12CCN(S(=O)(=O)c1ccc(F)cc1)CC2 (stereo not given) | 1.13% (inactive) |  |  |
| C[C@@H]1CN(C(=O)c2ccsc2)C[C@H]1c1nc(-c2ccncc2)no1 | 11.8% (inactive) |  |  |
| O=C(Cn1nc2c(cc1=O)CCCCC2)Nc1nc(-c2ccncc2)cs1 | -14.3% (inactive) |  |  |
| CCOc1ccc(C2C(C(=O)Nc3ccc(Cl)cc3)=C(C)Nc3nc(C(F)(F)F)nn32)cc1 (stereo not given) |  | 2.82 µM (active) |  |
| Cn1nnnc1SCCCNCc1cccc(OCc2ccc(Cl)cc2)c1 |  | 12.6 µM (active) |  |
| COc1ccccc1CNC(=O)c1ccc(-n2c(C)cc3c2CCCC3)cc1 |  | 11.2 µM (active) |  |
| COc1cc(CNCc2ccc(C)c(F)c2F)ccc1OCC(O)CN1CCC(O)CC1 (stereo not given) | -45.4% (inactive) |  |  |
| O=C(NCc1ccc(Cl)nc1)c1cnn2c1CN([S+](=O)([O-])c1cccc(C(F)(F)F)c1)CC2 | 70.5% (inactive) |  |  |
| CCc1cc(N2CCN(CC3(O)CCCNC3)CC2)ncn1 (stereo not given) | -2.03% (inactive) |  |  |
| O=C(CCc1ccccc1)NCCn1cccc1-c1nc(-c2ccc3c(c2)OCO3)no1 |  | 7.08 µM (active) |  |
| CC(C)c1noc(-c2cn(C3CCN(C(=O)COc4ccccc4)C3)nn2)n1 (stereo not given) | -11.6% (inactive) |  |  |
